Only some compounds are listed: those with a hit (about 9.2% of all), similar ones and a draw of the others.
NPC1 prom act = qHTS Assay for NPC1 Promoter Activators. Huh7 NPC1 promoter luciferase reporter, 24 h. Potency, µM (doses to about 9.22 µM), hits mostly activators. 320,000 tested, 2.4% active; note: nearly all actives have a fitted effect of over 60% in size
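In 1536-well qHTS, Huh7 cells harboring an NPC1 promoter–luciferase construct received compound for 24 h; activation was quantified by luminescence following luciferase reagent addition.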
Rab9 promoter act = qHTS Assay for Rab9 Promoter Activators; Huh7 Rab9 promoter-luciferase reporter, luminescence, 24 h; Potency, µM (top dose mostly 9.22 µM), actives largely listed as activators; 320,000 tested, 2.8% active; note: nearly all actives have a fitted effect of over 60% in size
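Luminescence from Amplite-detected luciferase (10 minutes, ambient) reports Rab9 promoter activation. Before that, stable Rab9-luciferase Huh7 cells (1500/well, reduced-serum OP-MEM I plus 10% FBS) were exposed to compound for 24 hours at 37C.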
FLuc counter = qHTS profiling assay for firefly luciferase inhibitor/activator using purifed enzyme and Km concentrations of substrates (counterscreen for miR-21 project); Luciferin 4-monooxygenase (Photinus pyralis), P08659; purified FLuc, Km substrates, luminescence inhibition; Potency, µM (highest dose often 57.5 µM), most hits filed as inhibitors; 360,000 tested, 6.9% active; note: nearly all actives have a fitted effect of over 55% in size
Target sequence (P08659 whole entry, looked up): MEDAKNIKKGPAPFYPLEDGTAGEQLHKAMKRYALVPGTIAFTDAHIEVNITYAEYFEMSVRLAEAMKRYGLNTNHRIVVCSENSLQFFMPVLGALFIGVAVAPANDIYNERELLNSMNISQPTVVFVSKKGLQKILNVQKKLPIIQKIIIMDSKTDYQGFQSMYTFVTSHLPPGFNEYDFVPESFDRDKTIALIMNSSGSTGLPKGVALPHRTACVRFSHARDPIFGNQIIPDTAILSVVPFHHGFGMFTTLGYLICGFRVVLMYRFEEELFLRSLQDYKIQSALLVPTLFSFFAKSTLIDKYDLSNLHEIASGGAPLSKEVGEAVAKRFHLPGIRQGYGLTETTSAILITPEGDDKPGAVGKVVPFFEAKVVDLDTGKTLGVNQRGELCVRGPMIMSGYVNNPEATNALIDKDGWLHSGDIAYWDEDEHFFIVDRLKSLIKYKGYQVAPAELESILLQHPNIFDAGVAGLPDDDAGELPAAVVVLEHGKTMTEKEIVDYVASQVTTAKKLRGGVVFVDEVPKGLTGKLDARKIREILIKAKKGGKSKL
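Purified P. pyralis luciferase (10nM final) with 10uM D-luciferin and 10uM ATP (Km levels) in 50mM Tris acetate pH 7.5, 10mM Mg acetate, 0.01% Tween-20, 0.05% BSA; qHTS 6-point titration, ~60 µM downward; luminescence read.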
ELG1 genotoxic = qHTS screen for small molecules that induce genotoxicity in human embryonic kidney (HEK293T) cells expressing luciferase-tagged ELG1; HEK293T ELG1-luciferase reporter, luminescence, 16 h; Potency, µM (doses to about 46 µM), hits mostly activators; 330,000 tested, 1.3% active; note: nearly all actives have a fitted effect of over 60% in size
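Genotoxicity was scored as increased ELG1-luciferase reporter signal, measured by ONE-Glo luminescence (30 min, room temperature). Compound or vehicle exposure of the HEK293T reporter cells lasted 16 hr at 37°C.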
SMN2 splice up = qHTS Assay for Enhancers of SMN2 Splice Variant Expression. HEK293 SMN2-luciferase splicing reporter, luminescence, 30-36 h. Potency, µM (series often up to 46.1 µM), usual class: activators. 210,000 tested, 2.8% active; note: nearly all actives have a fitted effect of over 55% in size
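qHTS luciferase splicing reporter: luminescence rises when SMN2 exon 7 is included in transfected HEK293 cells. Compound exposure lasted 30-36 h at 37C, with 4.5 mM final sodium butyrate as control, followed by a ONE-Glo read.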
ELG1 repair inh = qHTS screen for small molecules that inhibit ELG1-dependent DNA repair in human embryonic kidney (HEK293T) cells expressing luciferase-tagged ELG1; HEK293T ELG1-luciferase reporter, luminescence, 16 h; DNA damage induced by 5-fluorouridine; Potency, µM (titrated, usually from 46.1 µM), most hits filed as inhibitors; 330,000 tested, 2.3% active; note: nearly all actives have a fitted effect of over 55% in size
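Reporter activity after DNA damage by 5-fluorouridine is monitored. Compound-treated cells incubate 16 hr at 37 °C, then ONE-Glo is added for 30 min before luminescence reading.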
A number is an active result; 0 = inactive; ? = inconclusive; - = not tested or not shown; [ ] = another dose, or the depositor's remark. Calls come from the whole dose curve; as a rule, active = well fitted curve in the direction sought with a large enough effect; inconclusive = small, poorly fitted or top-dose-only effect, or another doubt; inactive = no such curve, though single readings can be large; an effect the other way counts as inactive or inconclusive.

SMILES | NPC1 prom act | Rab9 promoter act | FLuc counter | ELG1 genotoxic | SMN2 splice up | ELG1 repair inh
O=C(NC(=S)N1CCN(c2ccccc2)CC1)c1c(F)cccc1F | 0 | - | 0 | 0 | - | 0
CC(=O)Cc1nsc(NC(=O)c2ccc(-c3cccc(Cl)c3)o2)n1 | 0 | 0 | 11µM | 0 | 0 | 0
Cc1ccc2nc(-c3ccc(N4C(=O)CC(N5CCC(C(N)=O)CC5)C4=O)cc3)sc2c1 (stereo unspecified) | 0 | 0 | 2.7µM | ? | 0 | ?
Cc1ccn2cc(C34CC5CC(CC(C5)C3)C4)nc2c1 | 0 | 0 | 6.7µM | 0 | 0 | ?
COc1ccc(C2CC(c3ccccc3)=NN2C(=O)CN2CCN(Cc3ccccc3)CC2)cc1 (stereo unspecified) | 0 | 0 | 0 | 0 | 0 | 18µM
COc1ccc(N/C=C/C(=O)c2ccc(Oc3ncccn3)cc2)cc1 | 0 | 0 | 1.7µM | 0 | 0 | 0
O=C(/C=C/c1ccccc1)N1CCN(Cc2nc3ccccc3c(=O)[nH]2)CC1 | 0 | 0 | 0 | 0 | 0 | 0
Cc1oc(-c2cccc3ccccc23)nc1CN1CCC[C@H]1CO | 0 | 0 | 0 | 0 | - | 0
COc1ccc(CNC(=O)COC(=O)CC(NC(N)=O)c2ccc(Cl)cc2)cc1OC (stereo unspecified) | 0 | 0 | - | 0 | - | 0
CCOc1ccc(CN2C(=O)c3ccccc3C2=O)cc1C(=O)N1CCC(C(N)=O)CC1 | 0 | 0 | 0 | 0 | - | 0
O=C(CSc1nnc(-c2cccs2)o1)OC1CCCCC1 | 0 | 0 | 23.9µM | 0 | 0 | 0
CCN(CC)CCN1C(=O)C(=O)/C(=C(/O)c2ccc(OC)cc2)C1c1cccs1 (stereo unspecified) | 0 | 0 | ? | 0 | 0 | ?
COc1ccccc1N1CCN(C(=O)c2sc3nc(-c4ccc(F)cc4)cn3c2C)CC1 | 0 | 0 | 0 | 0 | 0 | 18µM
CC(=O)Nc1ccc(N/C(=N\S(=O)(=O)c2ccccc2)c2ccccc2)cc1 | 0 | 0 | 0 | 0 | - | 0
COc1ccc(-c2noc(CCC(=O)Nc3cc(OC)ccc3OC)n2)cc1 | 0 | 0 | ? | 0 | 0 | ?
CCCOc1ccc(/C=C/C(=O)Nc2ccc([N+](=O)[O-])cc2)cc1 | 0 | 0 | 0 | 0 | - | ?
O=C(c1ccco1)N1CCN(Cc2ccc(Br)cc2)CC1 | 0 | 0[1.84 µM] | 0 | 0 | - | 0
COC(=O)c1ccc(NC(=O)CCc2c(C)nn(-c3ccc(N4CCOCC4)nn3)c2C)cc1 | - | - | 19µM | - | - | -
CCN(C(=O)COC(=O)/C=C/c1c(C)nn(-c2ccccc2)c1C)C1CCS(=O)(=O)C1 (stereo unspecified) | 0 | 0 | 0 | 0 | - | 0
CN(C)c1ccc(C2=NOC(CN3C(=O)c4ccccc4S3(=O)=O)C2)cc1 (stereo unspecified) | 3.2µM | 0.63µM | 3µM | ? | 13µM | ?
COc1ccc(-c2ccc(SCC(=O)Nc3nnc(C)s3)nn2)cc1 | 0 | ? | 1.35µM | 0 | ? | ?
Cc1ccc(-c2csc3nnc(SCC(=O)Nc4nsc(-c5ccccc5)n4)n23)cc1 | - | - | 0 | - | 0 | -
COc1ccc(/C=C2\SC(=O)N(CCC(=O)N(C)C3CCS(=O)(=O)C3)C2=O)cc1 (stereo unspecified) | 0 | 0 | 11µM | 0 | - | ?
COc1ccc(CCN2C(=O)c3[nH]nc(-c4ccccc4O)c3C2c2ccc(O)c(OC)c2)cc1 (stereo unspecified) | - | - | 0 | - | 0 | -
COc1ccc(NC(=O)COc2ccc3c(c2)OCO3)cc1 | 0 | 0 | ? | 0 | - | ?
SMILES | NPC1 prom act | Rab9 promoter act | FLuc counter | ELG1 genotoxic | SMN2 splice up | ELG1 repair inh
Cc1cc(C(=O)Nc2ccc(N3CCCCC3)cc2)no1 | 0.316µM | 0.282µM | 1.35µM | ? | - | ?
COc1ccc(OC)c(S(=O)(=O)N2Cc3ccccc3CC2C(=O)Nc2nccs2)c1 (stereo unspecified) | 0 | ? | 0[2.3 µM] | 0 | 35µM | ?
O=[N+]([O-])c1cccc(N/N=C/c2cccc(O)c2O)c1 | 0 | 0 | 15µM | ? | ? | ?
CCCn1c(-c2ccc(F)cc2)nc2c(N3CCN(Cc4nc(OC)cc(OC)n4)CC3)nc(C)nc21 | - | - | - | - | 0 | -
Cc1ccc(NC(c2cccc(Cl)c2)c2nnc(-c3ccccc3)o2)cc1F (stereo unspecified) | - | - | 0 | - | 0 | -
COc1ccc(C(=O)COC(=O)C2COc3ccccc3O2)cc1F (stereo unspecified) | - | - | - | 0 | - | 0
CN(C(=O)C1CCOC1)c1nnc(-c2ccccn2)s1 (stereo unspecified) | 0 | ? | 15.1µM | 20.6µM | 0 | ?
Cc1nc(C(F)(F)F)ccc1C(=O)Nc1ccc2ccccc2n1 | 0 | 0 | ? | 0 | - | 0
CCC(=O)c1ccc(OCC(=O)OCC(=O)c2cc(C)n(CC3CCCO3)c2C)cc1 (stereo unspecified) | 0 | 0 | 0 | 0 | - | 0
COCCNC(=O)C(c1ccc(F)cc1)N(Cc1ccccc1)C(=O)CCC(=O)Nc1nccs1 (stereo unspecified) | 0 | 0 | 0 | 0 | - | 0
Cc1c(NC(=O)CC(C)C)cccc1-c1nc2cccnc2s1 | - | - | 0 | - | - | -
Cc1csc(=S)n1-c1ccccc1 | 0 | 0 | 0 | 0 | 0 | 0
CCN(CC)c1ccc(/C=C(\C#N)c2ccccn2)cc1 | 0.45µM | 0.13µM | 1.1µM | ? | 1.4µM | ?
Cc1ccc(-n2ncc3c(Nc4ccccc4C)ncnc32)cc1 | - | - | 3.4µM | - | - | -
O=C(CCl)N(Cc1cc(=O)[nH]c2ccccc12)c1ccccc1 | 0 | 0 | 0 | 0 | - | 13µM
O=C(CN1C(=O)c2ccccc2S1(=O)=O)c1cccc(Br)c1 | ? | ? | 7.57µM | 0 | - | 0
CN(CC(=O)Nc1ccccc1C(F)(F)F)C(=O)CSc1nc(N)cc(N)n1 | 0 | 0 | 0 | 0 | - | 0
O=C(Nc1cccc(O)c1)c1ccc(NC(=O)c2cccs2)cc1 | ? | 0 | 15µM | ? | - | ?
O=C(NNC(=O)c1ccc2c(=O)n3c(nc2c1)CCC3)c1ccc(F)cc1 | 0 | 0 | 0 | 0 | - | 0
CCOc1ccc(NC(=O)CNc2ccc(C)cc2Cl)cc1 | 0 | 0 | 9.5µM | 0 | 0 | 0
CCCOc1ccc(C(CC(=O)O)NC(=O)c2sc3ccccc3c2Cl)cc1 (stereo unspecified) | 0 | 0 | 15.1µM | 0 | - | ?
CCC1C(=O)n2nc(-c3ccccc3)cc2N=C1C (stereo unspecified) | ? | 2.82µM | 13.5µM | ? | 12.6µM | ?
Brc1ccc(-c2nnc(-c3ccc4c(c3)OCO4)o2)o1 | 2µM | 1µM | 1.7µM | ? | 11µM | ?
Cc1ccc(COC(=O)c2ccc3ccccc3n2)cc1 | 0 | 0 | 15µM | 0 | - | 0
CC(C)(C)C(=O)Nc1ccc2nc(SCCOc3ccccc3Cl)sc2c1 | - | - | 0 | - | - | -
O=C(COc1ccc(N2C(=O)c3ccccc3C2=O)cc1)c1ccccc1 | 0 | 0 | 0 | 0 | 0 | 0
COc1ccc(CCNC(=O)C2CCN(S(=O)(=O)c3ccc4c(c3)oc(=O)n4C)CC2)cc1OC | 0 | 0 | 0 | 0 | - | 0
Cc1cc(NC(=O)CN2C(=O)NC3(CCCCCC3)C2=O)no1 | 0 | 0 | 0 | 0 | - | 0
